In publication PMC4552634, “A New Set of Chemical Starting Points with Plasmodium falciparum Transmission-Blocking Potential for Antimalarial Drug Discovery” (PLoS ONE, 2015):
Screen size: about 13,000 compounds; about 3,200 (25%) showed an effect of 50% or more. The list shows a part of the results.

tested on: P. falciparum stage V gametocytes; design: BacTiter-Glo ATP luminescence viability of purified stage V gametocytes in 384-well plates, per cent inhibition versus DMSO; conditions: 48 h, 5 µM; inhibitor

Compound	% Inhibition [%]
CC(C)NCc1ccc(-c2cccc(NC(=O)c3ccc(F)cc3)c2)cc1 [TCMDC-132635]	20.54
Cc1cccc2nc(-c3ccc(-c4ccc(NC(=O)NCc5ccccc5)cc4)s3)[nH]c12 [TCMDC-133156]	6.679
O=C(/C=C/c1ccccc1)N1CCOC(CCN2CCC(c3ccccc3)CC2)(c2ccc(Cl)c(Cl)c2)C1 (stereo not drawn) [TCMDC-135350]	15.63
CCOc1ccc2nc(N(CCCn3ccnc3)C(=O)C=Cc3cccs3)sc2c1 [TCMDC-124925]	-19.53
COc1ccc2ncc(F)c(CCN3CC(O)C(CNCc4ccccc4)C3)c2n1 (stereo not shown) [TCMDC-136498]	50.66
O=C(Nc1ccc2c(c1)CN(Cc1ccc(N3CCCC3)o1)CCC2)c1ccoc1 [TCMDC-134723]	-9.381
CC(=O)Nc1nc(C(=O)Nc2cccc(-c3cccc(-c4nc5c(C)cccc5[nH]4)c3)c2)cs1 [TCMDC-137130]	-6.466
CS(=O)(=O)c1ccc(-c2cnc(N)c(-c3cccc(O)c3)c2)cc1 [TCMDC-133347]	65.54
Oc1ccc(Cl)cc1CN1CCCC(COC(c2ccc(F)cc2)c2ccc(F)cc2)C1 (stereo not shown) [TCMDC-136034]	8.672
O=C(NCCCN1CCC(N2CCCCC2)CC1)c1ccc2nc(N3CCCCC3)sc2c1 [TCMDC-124404]	56.64
CC1CCN(c2nc(C(=O)Nc3ccc(F)cc3C(F)(F)F)c(C(C)C)s2)CC1 [TCMDC-134661]	-14.15
Nc1nc2ccc(CN(C=O)c3ccc(C(=O)N[C@@H](CCC(=O)O)C(=O)O)cc3)cc2c(=O)[nH]1 [TCMDC-132048]	3.734
CS(=O)(=O)CCNCc1nc(-c2ccc3c(=O)[nH]cnc3c2)cs1 [TCMDC-138539]	107
Cc1ccc(O)c(C(=O)c2cnc3c(c2)c(-c2ccc(F)cc2)c(C#N)c(=O)n3C)c1 [TCMDC-124507]	19.5
COc1c(C2CCN(CCCCNC(=O)c3cc(-c4ccc(Cl)cc4)oc3C)CC2)ccc2c1CCCC2 [TCMDC-134696]	7.674
COc1cc(NC(=O)N2CCOC(CCN3CCC4(CCc5ccccc54)CC3)(c3ccc(Cl)c(Cl)c3)C2)cc(OC)c1OC (stereo not shown) [TCMDC-135346]	-4.106
CC(=O)Nc1nc(C(=O)Nc2ccc(-c3cccc(-c4nc5ccccc5[nH]4)c3)cc2)cs1 [TCMDC-137120]	25.25
COc1cc(NC(=O)c2cccc([N+](=O)[O-])c2)cc(S(=O)(=O)c2ccc(Cl)cc2)c1 [TCMDC-124901]	21.63
CC(=O)Nc1ccc(C(=O)NC2CCN(c3ccnc4cc(Cl)ccc34)C2)cc1 (stereo not shown) [TCMDC-133650]	-2.707
CC(=O)N1CCC(C(=O)Nc2ccc(-c3cccc(-c4nc5ccc(C(F)(F)F)cc5[nH]4)c3)cc2)CC1 [TCMDC-132166]	-13.72
COc1cc(CNC(=S)NN=C(C)c2ccccn2)cc(OC)c1OC [TCMDC-137900]	55.54
Cc1nc(-c2cccc(Nc3nccc(NCC(O)c4ccccc4C)n3)c2)cs1 (stereo not shown) [TCMDC-136567]	-8.142
